Reference: PubChem BioAssay (NCATS)
Values joined by “and” are separate entries in the source; they are usually repeats but may differ in a detail not shown here. Identical values can stand only once. Records with an inconclusive call do not appear. Entries that show only a call come without a potency. Active and inactive are the calls of the source. Unless noted, calls come from the whole dose curve; as a rule, active = well fitted inhibition curve with a large enough effect; inconclusive = small, poorly fitted or top-dose-only effect; inactive = flat fitted curve, though single readings scatter.

Key:
[1] = biological target: Voltage-gated inwardly rectifying potassium channel KCNH2 (Homo sapiens) (UniProt Q12809); assay: qHTS Assay for Small Molecule Inhibitors of the Human hERG Channel Activity (AID 588834); conditions: U2OS BacMam hERG, FluxOR thallium flux fluorescence; series mostly up to 46.1 µM;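 note: lower thallium flux fluorescence means stronger hERG block; nearly all actives have a fitted effect of over 50% in size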; note: potency is the fitted concentration of half-maximal effect
How it was run: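 hERG block measured as reduced thallium-dye (FluxOR) fluorescence after stimulation buffer addition, read over 2 min. Cells were hERG-BacMam-transduced U2OS exposed to compound ~10 min […]; concentration-response fitted with Hill equation for AC50.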

[2] = biological target: Glucocorticoid receptor (Homo sapiens) (UniProt P04150); assay: qHTS assay for small molecule agonists of glucocorticoid receptor signaling (AID 588532; active = well fitted curve in the direction sought with a large enough effect in the signal ratio, with a control signal flat; the % refers to the signal ratio); conditions: HeLa MMTV-bla, beta-lactamase ratio, agonist, 18 h; stronger effect = higher value; percent of dexamethasone control, DMSO zero
How it was run: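 Titration series, up to 92 uM, applied to GRE-bla HeLa cells for 18 h at 37 C. Detection by CCF4 FRET substrate after 2 h at RT.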

[3] = qHTS assay for small molecule antagonists of peroxisome proliferator-activated receptor delta signaling (AID 588535; active = well fitted inhibition curve with a large enough effect in the signal ratio, with a control signal flat, not every such curve was filed as active; the % refers to the signal ratio;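 for max response: cells co-treated with a PPAR-delta agonist as stimulator during compound exposure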); conditions: HEK293T PPARd-UAS-bla, beta-lactamase FRET ratio, 18 h; 460 nm channel
How it was run: (§1)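 Inhibition of PPAR-delta response element-driven beta-lactamase expression is measured in HEK293T cells exposed to a compound titration series for 18 hrs at 37 C. Half-maximal inhibition comes from Hill equation fitting.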

[4] = biological target: Peroxisome proliferator-activated receptor delta (Homo sapiens) (UniProt Q03181); assay: as above; conditions: HEK293T PPARd-UAS-bla, beta-lactamase FRET ratio, 18 h; series mostly up to 76.7 µM
How it was run: as §1

[5] = biological target: Peroxisome proliferator-activated receptor gamma (Homo sapiens) (UniProt P37231); assay: qHTS assay for small molecule agonists of peroxisome proliferator-activated receptor gamma signaling (AID 588536; active = well fitted curve in the direction sought with a large enough effect in the signal ratio, with a control signal flat, not every such curve was filed as active; the % refers to the signal ratio); conditions: HEK293 PPARg-UAS-bla, beta-lactamase ratio, 16 h, percent of rosiglitazone response, DMSO as zero; series mostly up to 76.7 µM
How it was run: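 Beta-lactamase reporter read-out: CCF4 fluorescence (ex 405, em 460/530 nm) after 2 h at RT. HEK293 GeneBLAzer cells were treated for 16 h at 37 C. Hill fits gave EC50 and efficacy versus 2 uM rosiglitazone (100%) and DMSO (0%).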

[6] = biological target: Vitamin D3 receptor (Homo sapiens) (UniProt P11473); assay: qHTS assay for small molecule antagonists of vitamin D receptor signaling (AID 588541; calls by dose curve;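 note: receptor activated by calcitriol during compound treatment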); conditions: HEK293T VDR-UAS-bla, beta-lactamase ratio, antagonist mode; series mostly up to 76.7 µM
How it was run: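 VDR-UAS-bla HEK293T cells (2000/well, 2% charcoal-stripped FBS) were treated with titrated compounds plus 1-alpha,25-dihydroxyvitamin D3 (50 nM or 3 nM final) for 16 h at 37 C. CCF4 beta-lactamase fluorescence was read; Hill fits gave IC50.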

[7] = biological target: Vitamin D3 receptor (Homo sapiens) (UniProt P11473); assay: qHTS assay for small molecule agonists of vitamin D receptor signaling (AID 588543; calls by dose curve); conditions: HEK293T VDR-UAS-bla, beta-lactamase ratio, 16 h; series mostly up to 76.8 µM
How it was run: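 Agonist-mode beta-lactamase reporter: HEK293T VDR-UAS-bla cells in charcoal-stripped 2% FBS, compound series 16 h 37 C, CCF4 2 h RT. EC50 from Hill fit, scaled against DMSO and 50 nM calcitriol control.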

[8] = qHTS assay for small molecule agonists of retinoid X receptor alpha signaling (AID 588544; calls by dose curve); conditions: HEK293T RXRa-UAS-bla, beta-lactamase reporter, 18 h; 530 nm emission
[9] = biological target: Retinoic acid receptor RXR-alpha (Homo sapiens) (UniProt P19793); assay: as above; conditions: HEK293T RXRa-UAS-bla, beta-lactamase reporter, 18 h; series mostly up to 76.7 µM
[10] = biological target: Thyroid hormone receptor beta (Homo sapiens) (UniProt P10828); assay: qHTS assay for small molecule agonists of thyroid hormone receptor beta signaling (AID 588545; calls by dose curve); conditions: TR-UAS-bla GripTite HEK 293, beta-lactamase ratio, agonist mode, 18 h, percent of T3 response, DMSO as zero; series mostly up to 76.7 µM
How it was run: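 Cells (2500/well) were seeded, incubated 4 hrs at 37 C, dosed with a compound series, incubated 18 hrs, loaded with CCF4 dye for 2 hrs at RT, then read for fluorescence. Data were scaled between DMSO (0%) and 10 nM T3 (100%).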

[11] = qHTS assay for small molecule antagonists of retinoid X receptor alpha signaling (AID 588546; active = well fitted inhibition curve with a large enough effect in the signal ratio, with a control signal flat, not every such curve was filed as active; the % refers to the signal ratio;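 note: cells stimulated with 9-cis-retinoic acid as agonist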); conditions: HEK293T RXRa-UAS-bla, beta-lactamase ratio, antagonist mode; measured here: W530 green channel, cytotoxicity proxy
How it was run: (§2)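 Beta-lactamase reporter inhibition, read as CCF4 fluorescence ratio (ex 405, em 460/530 nm) after 2 h at RT. HEK293T UAS-bla cells, 2500/well, were stimulated with 9-cis-RA at 500 or 100 nM final alongside test compound for 18 h at 37 C.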

[12] = biological target: Retinoic acid receptor RXR-alpha (Homo sapiens) (UniProt P19793); assay: as above; conditions: HEK293T RXRa-UAS-bla, beta-lactamase ratio, antagonist mode
How it was run: as §2

[13] = biological target: Thyroid hormone receptor beta (Homo sapiens) (UniProt P10828); assay: qHTS assay for small molecule antagonists of thyroid hormone receptor beta signaling (AID 588547; active = well fitted inhibition curve with a large enough effect in the signal ratio, with a control signal flat, not every such curve was filed as active; the % refers to the signal ratio;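 note: cells stimulated with 0.4 nM T3 agonist during compound exposure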); conditions: TR-UAS-bla HEK293, beta-lactamase ratio, antagonist mode, 18 h
How it was run: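 TR-UAS-bla GripTite HEK293 cells in 2% charcoal/dextran FBS medium were preincubated 4 h at 37 C, given compound (0.59 nM to 92 uM) plus 0.4 nM T3 (final) for 18 h, then CCF4 for 2 h at RT; Hill fit gave IC50.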

[14] = biological target: Bile acid receptor (Homo sapiens) (UniProt Q96RI1); assay: qHTS assay for small molecule antagonists of farnesoid X receptor signaling (AID 588526; calls by dose curve); conditions: HEK293T FXR-UAS-bla, beta-lactamase ratio, antagonist mode; series mostly up to 76.7 µM
How it was run: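 Concentration-response titrations were fitted to the Hill equation for half-maximal inhibition and maximal response, with data normalised to 50 uM chenodeoxycholic acid and DMSO control wells. Cells: FXR-UAS-bla HEK293T, dialyzed FBS.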

[15] = biological target: Glucocorticoid receptor (Homo sapiens) (UniProt P04150); assay: qHTS assay for small molecule antagonists of glucocorticoid receptor signaling (AID 588533; active = well fitted inhibition curve with a large enough effect in the signal ratio, with a control signal flat, not every such curve was filed as active; the % refers to the signal ratio;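 note: cells stimulated with 2 nM dexamethasone as agonist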); conditions: HeLa MMTV-bla, GRE beta-lactamase ratio, antagonist mode, 18 h; series mostly up to 76.8 µM
How it was run: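 Antagonist-mode qHTS: compound titrations added to GRE-bla HeLa cells, then dexamethasone 2 nM final; 18 h, 37 C. CCF4 FRET fluorescence normalized to dexamethasone and DMSO; IC50 from Hill fit.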

Retinoic acid receptor RXR-alpha (Homo sapiens), sequence (P19793 whole entry, looked up): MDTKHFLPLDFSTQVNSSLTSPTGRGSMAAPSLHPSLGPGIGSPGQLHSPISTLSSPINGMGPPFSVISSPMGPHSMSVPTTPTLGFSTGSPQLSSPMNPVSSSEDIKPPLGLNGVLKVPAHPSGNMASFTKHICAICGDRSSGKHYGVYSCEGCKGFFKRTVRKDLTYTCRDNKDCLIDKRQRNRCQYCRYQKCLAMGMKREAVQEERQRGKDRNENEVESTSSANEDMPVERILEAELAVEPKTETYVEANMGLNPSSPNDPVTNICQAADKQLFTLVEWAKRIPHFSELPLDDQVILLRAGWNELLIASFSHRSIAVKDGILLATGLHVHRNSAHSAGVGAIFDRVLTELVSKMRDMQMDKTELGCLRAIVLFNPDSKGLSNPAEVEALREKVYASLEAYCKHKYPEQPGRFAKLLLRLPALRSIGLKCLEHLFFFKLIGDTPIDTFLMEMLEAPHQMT
Voltage-gated inwardly rectifying potassium channel KCNH2 (Homo sapiens), sequence (Q12809 whole entry, looked up): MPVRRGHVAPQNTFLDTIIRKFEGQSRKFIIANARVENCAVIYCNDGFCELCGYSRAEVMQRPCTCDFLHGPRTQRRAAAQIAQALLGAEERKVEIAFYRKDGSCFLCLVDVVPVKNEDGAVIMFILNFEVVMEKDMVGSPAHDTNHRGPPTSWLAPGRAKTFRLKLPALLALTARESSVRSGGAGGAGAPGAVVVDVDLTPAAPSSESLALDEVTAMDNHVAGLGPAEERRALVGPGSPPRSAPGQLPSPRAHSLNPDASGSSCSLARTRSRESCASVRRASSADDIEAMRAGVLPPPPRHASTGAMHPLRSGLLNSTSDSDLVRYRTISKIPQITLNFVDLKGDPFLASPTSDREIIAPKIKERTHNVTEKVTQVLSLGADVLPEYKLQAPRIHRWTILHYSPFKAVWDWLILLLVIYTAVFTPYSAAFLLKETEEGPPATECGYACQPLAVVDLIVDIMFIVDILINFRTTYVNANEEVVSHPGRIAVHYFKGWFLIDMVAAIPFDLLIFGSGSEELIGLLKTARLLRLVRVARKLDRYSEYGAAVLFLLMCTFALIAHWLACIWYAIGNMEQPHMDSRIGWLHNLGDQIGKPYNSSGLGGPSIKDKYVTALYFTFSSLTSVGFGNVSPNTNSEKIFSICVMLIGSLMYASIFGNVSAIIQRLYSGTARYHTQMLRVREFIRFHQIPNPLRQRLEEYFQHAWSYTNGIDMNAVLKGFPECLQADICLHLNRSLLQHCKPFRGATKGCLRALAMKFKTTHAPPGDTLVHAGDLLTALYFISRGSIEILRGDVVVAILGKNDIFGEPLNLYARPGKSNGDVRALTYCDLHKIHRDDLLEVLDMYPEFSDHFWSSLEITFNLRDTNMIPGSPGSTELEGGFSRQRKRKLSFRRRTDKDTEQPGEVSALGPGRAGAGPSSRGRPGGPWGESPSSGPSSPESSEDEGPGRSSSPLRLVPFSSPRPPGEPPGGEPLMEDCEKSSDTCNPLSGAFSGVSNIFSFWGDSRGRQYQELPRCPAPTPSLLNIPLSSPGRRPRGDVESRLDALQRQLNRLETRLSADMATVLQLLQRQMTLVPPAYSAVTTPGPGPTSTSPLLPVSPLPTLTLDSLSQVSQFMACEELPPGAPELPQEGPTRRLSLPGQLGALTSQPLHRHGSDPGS
Vitamin D3 receptor (Homo sapiens), sequence (P11473 whole entry, looked up): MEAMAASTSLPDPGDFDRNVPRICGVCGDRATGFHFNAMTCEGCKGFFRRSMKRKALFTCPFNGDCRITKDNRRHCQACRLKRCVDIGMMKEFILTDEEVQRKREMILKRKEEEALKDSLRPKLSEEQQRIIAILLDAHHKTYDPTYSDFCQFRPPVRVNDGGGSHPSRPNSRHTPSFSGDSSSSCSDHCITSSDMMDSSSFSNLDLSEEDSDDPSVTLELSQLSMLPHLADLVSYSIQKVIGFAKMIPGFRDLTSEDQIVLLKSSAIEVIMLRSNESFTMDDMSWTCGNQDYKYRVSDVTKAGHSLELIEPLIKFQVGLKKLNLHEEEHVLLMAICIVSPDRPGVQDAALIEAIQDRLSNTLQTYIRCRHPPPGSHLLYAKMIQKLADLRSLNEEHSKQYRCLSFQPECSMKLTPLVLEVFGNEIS
Thyroid hormone receptor beta (Homo sapiens), sequence (P10828 whole entry, looked up): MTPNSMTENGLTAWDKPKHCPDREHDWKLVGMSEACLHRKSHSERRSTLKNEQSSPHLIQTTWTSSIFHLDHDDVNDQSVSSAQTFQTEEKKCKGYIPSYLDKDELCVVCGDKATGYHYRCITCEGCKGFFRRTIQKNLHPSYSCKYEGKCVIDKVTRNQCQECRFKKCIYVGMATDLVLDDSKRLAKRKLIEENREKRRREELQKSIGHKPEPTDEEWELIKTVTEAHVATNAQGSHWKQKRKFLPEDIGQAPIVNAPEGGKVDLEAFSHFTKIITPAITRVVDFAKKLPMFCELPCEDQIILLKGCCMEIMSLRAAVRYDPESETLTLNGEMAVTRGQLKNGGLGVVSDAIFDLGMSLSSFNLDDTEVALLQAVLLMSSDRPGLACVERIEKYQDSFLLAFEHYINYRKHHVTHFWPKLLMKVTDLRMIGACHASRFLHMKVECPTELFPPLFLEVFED
Peroxisome proliferator-activated receptor gamma (Homo sapiens), sequence (P37231 whole entry, looked up): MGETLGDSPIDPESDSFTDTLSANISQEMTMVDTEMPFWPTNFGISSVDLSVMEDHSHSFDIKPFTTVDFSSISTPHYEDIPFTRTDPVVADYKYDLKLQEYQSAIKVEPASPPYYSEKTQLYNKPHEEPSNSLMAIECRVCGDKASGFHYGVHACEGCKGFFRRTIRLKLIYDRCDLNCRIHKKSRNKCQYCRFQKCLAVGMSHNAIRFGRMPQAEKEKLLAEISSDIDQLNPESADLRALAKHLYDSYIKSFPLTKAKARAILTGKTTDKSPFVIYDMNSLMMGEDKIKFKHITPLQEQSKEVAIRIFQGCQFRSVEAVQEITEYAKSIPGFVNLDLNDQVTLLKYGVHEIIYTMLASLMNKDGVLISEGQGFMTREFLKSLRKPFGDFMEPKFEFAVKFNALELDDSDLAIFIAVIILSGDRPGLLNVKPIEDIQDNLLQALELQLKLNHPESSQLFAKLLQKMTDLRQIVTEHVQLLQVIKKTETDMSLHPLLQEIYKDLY
Glucocorticoid receptor (Homo sapiens), sequence (P04150 whole entry, looked up): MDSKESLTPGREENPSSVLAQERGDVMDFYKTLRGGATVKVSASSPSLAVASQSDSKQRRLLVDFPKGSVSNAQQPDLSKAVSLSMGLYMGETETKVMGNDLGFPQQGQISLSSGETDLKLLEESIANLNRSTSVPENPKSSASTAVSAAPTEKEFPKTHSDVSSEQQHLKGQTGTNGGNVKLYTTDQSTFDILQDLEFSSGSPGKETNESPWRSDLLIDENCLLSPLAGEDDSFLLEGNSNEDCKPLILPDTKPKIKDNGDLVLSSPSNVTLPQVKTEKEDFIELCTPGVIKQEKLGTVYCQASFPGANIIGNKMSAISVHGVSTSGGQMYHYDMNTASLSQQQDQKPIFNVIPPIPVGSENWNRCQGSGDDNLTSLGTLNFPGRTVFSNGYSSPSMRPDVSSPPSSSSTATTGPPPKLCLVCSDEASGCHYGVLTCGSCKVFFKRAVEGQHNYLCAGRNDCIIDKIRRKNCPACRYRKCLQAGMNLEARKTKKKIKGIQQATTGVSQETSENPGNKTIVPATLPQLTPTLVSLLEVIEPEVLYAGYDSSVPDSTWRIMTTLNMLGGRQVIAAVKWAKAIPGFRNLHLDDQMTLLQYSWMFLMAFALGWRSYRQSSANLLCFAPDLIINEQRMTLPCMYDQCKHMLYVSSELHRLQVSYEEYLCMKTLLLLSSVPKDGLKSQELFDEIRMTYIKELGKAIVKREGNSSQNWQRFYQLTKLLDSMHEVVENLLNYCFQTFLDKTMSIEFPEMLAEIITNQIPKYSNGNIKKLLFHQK
Peroxisome proliferator-activated receptor delta (Homo sapiens), sequence (Q03181 whole entry, looked up): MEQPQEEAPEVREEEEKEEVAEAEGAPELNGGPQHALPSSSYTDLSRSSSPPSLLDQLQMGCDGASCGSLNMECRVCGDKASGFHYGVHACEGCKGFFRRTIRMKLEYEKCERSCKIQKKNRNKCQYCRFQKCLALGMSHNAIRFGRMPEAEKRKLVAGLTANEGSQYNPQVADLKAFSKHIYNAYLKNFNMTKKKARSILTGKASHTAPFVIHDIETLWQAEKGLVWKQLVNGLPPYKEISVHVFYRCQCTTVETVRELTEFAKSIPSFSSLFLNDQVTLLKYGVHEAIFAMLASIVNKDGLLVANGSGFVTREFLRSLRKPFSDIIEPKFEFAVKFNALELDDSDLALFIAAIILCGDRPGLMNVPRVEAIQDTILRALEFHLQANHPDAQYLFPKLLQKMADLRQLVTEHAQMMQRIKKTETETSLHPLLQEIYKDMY
Bile acid receptor (Homo sapiens), sequence (Q96RI1 whole entry, looked up): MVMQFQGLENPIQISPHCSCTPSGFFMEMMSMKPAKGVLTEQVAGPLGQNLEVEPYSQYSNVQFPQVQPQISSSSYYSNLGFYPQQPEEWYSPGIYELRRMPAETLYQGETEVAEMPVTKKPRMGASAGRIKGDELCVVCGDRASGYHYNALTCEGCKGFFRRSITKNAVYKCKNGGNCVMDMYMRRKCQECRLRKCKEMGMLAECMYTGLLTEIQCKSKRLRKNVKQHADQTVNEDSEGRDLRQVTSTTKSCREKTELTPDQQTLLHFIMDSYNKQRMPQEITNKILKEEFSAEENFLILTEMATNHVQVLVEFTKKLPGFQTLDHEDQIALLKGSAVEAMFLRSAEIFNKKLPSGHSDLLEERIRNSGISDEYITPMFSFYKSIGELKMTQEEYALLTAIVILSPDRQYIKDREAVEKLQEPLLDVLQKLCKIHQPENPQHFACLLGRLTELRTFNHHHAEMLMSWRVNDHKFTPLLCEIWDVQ

## CC(=O)CCCCn1c(=O)c2c(ncn2C)n(C)c1=O
[1]
  Potency: inactive

## Cc1cnc(C(=O)O)c[n+]1[O-]
[1]
  Potency: inactive

## C[N+](C)(C)CCCCCC[N+](C)(C)C
[1]
  Potency: inactive

## COC(=O)[C@@H]1[C@H]2C[C@H]3c4[nH]c5ccccc5c4CCN3C[C@@H]2CC[C@@H]1O
[1]
  Potency: 11.2 µM (active)

## CN(C)CCC(c1ccccc1)c1ccccn1 (stereo unspecified)
[2]
  activation: 4.14% (inactive)
[3]
  max response: 37.9%
[4]
  outcome: inactive
[5]
  outcome: inactive
[6]
  outcome: inactive
[7]
  outcome: inactive
[8]
  max response: -9.83%
[9]
  outcome: inactive
[10]
  outcome: inactive
[11]
  max response: -6.63%
[12]
  max response: -4.45% (inactive)
[13]
  activity change % (negative = inhibition): -6.32% (inactive)

## O=C1NCC2(CCN(CCc3ccccc3)CC2)O1
[1]
  Potency: inactive

## Cc1cccc(C)c1OCC(C)N (stereo unspecified)
[1]
  Potency: inactive

## CCN(CC)C(=O)c1ccc(O)c(OC)c1
[1]
  Potency: inactive

## C[C@@H](O)[C@H]1C(=O)N2C(C(=O)O)=C(S[C@@H]3CN[C@H](C(=O)N(C)C)C3)[C@H](C)[C@H]12
[1]
  Potency: inactive

## CC1(C)O[C@H]2C[C@@H]3[C@H]4CCC5=CC(=O)C=C[C@]5(C)[C@@]4(F)[C@@H](O)C[C@]3(C)[C@]2(C(=O)CO)O1
[1]
  Potency: inactive

## CCN(CC)CCOC(=O)c1ccc(N)cc1
[1]
  Potency: inactive

## CC[C@]1(O)C[C@@H]2CN(CCc3c([nH]c4ccccc34)[C@@](C(=O)OC)(c3cc4c(cc3OC)N(C)[C@H]3[C@@](O)(C(=O)OC)[C@H](OC(C)=O)[C@]5(CC)C=CCN6CC[C@]43[C@@H]65)C2)C1
[1]
  Potency: inactive

## O=C(O)CCc1nc(-c2ccccc2)c(-c2ccccc2)o1
[1]
  Potency: inactive

## CC(C)NCC(O)COc1cccc2[nH]ccc12 (stereo unspecified)
[1]
  Potency: inactive

## O=C(NCCN1CCOCC1)c1ccc(Cl)cc1
[1]
  Potency: inactive

## O=C(O)c1c(Cl)c(Cl)c(Cl)c(Cl)c1-c1c2cc(I)c(=O)c(I)c-2oc2c(I)c(O)c(I)cc12
[1]
  Potency: 12.6 µM (active)

## CC(=O)O[C@]1(C(C)=O)CC[C@H]2[C@@H]3C=C(Cl)C4=CC(=O)[C@@H]5C[C@@H]5[C@]4(C)[C@H]3CC[C@@]21C
[6]
  outcome: inactive
[10]
  outcome: inactive
[13]
  activity change % (negative = inhibition): 13.7% (inactive) and 12.8% (inactive)
[1]
  Potency: inactive

## CCOC(=O)O[C@]1(C(=O)OCCl)CC[C@@H]2[C@H]3CCC4=CC(=O)C=C[C@]4(C)[C@@H]3[C@@H](O)C[C@@]21C
[1]
  Potency: inactive

## Clc1ccc(Cn2c(CN3CCCC3)nc3ccccc32)cc1
[1]
  Potency: 1.41 µM (active) and 3.98 µM (active)

## CC(=O)N[C@@H](CS)C(=O)O
[14]
  outcome: inactive
[15]
  Potency: inactive
[3]
  max response: -4.28%
[4]
  outcome: inactive
[5]
  outcome: inactive
[6]
  outcome: inactive
[8]
  max response: -10.9%
[9]
  outcome: inactive
[10]
  outcome: inactive
[11]
  max response: -5.69%
[12]
  max response: 2.12% (inactive)
[13]
  activity change % (negative = inhibition): -10.2% (inactive)
[1]
  Potency: inactive
